Among the data in PubChem BioAssay (NCI) are growth values, retold here.

Assay in all cases: NCI-60 one-dose screen, 48 h (100 = growth as untreated, 0 = no growth, -100 = all killed)
What all share (details): 10 µM unless noted

Assay [1] concerns T-47D breast.
In assay [2] the test system is BT-549 breast.
Assay [3] deals with MDA-MB-435 melanoma.
Assay [4] concerns SW-620 colon.
The test system of assay [5] is MCF7 breast.
Assay [6] deals with HCT-116 colon.
In assay [7] the test system is HCC-2998 colon.
In assay [8] the test system is KM12 colon.

SMILES strings stand for the structures. Compounds without any hit were thinned out: in the full panel of roughly 83,000, 20% have a hit.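 Testing used 96-well plates and a 48-hour single-concentration exposure. Example: -40 means 40% of the starting cells died.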 Values without a mark were called inactive. Activity calls are given as the source filed them. How the source made its calls: active means growth percent below 10; inactive means the rest.

`COc1ccc(/C=C2\CN(C(=O)CCN3CCC(=NO)CC3)C/C(=C\c3ccc(OC)cc3)C2=O)cc1`: the growth was 23.3% in assay [1]; 15.2% in assay [2]; -61.4% (active) in assay [3]; -39.3% (active) in assay [4]; -0.32% (active) in assay [5]; -31.8% (active) in assay [6]. In addition, the growth in assay [7] is -89.5% (active); in assay [8], -59.6% (active).

Turning to `O=C(O)C(O)C(O)C(=O)O.[NH-]C1CCCCC1[NH-].[Pt+2]` (stereo not drawn), the growth in assay [1] is 105%; in assay [2], 108%; in assay [3], 104%; in assay [4], 95%; in assay [5] it was 91.9%; in assay [6], 95.1%. Moreover, the growth in assay [7] is 104%; in assay [8] it was 96.4%.

As to `COc1cnc2c(c1)C(=O)c1c-2n(CCCN2CCCC2)c(=O)c2cc([N+](=O)[O-])ccc12`, the growth in assay [1] is 24.5%; in assay [2], 18.2%; in assay [3], 2.83% (active); in assay [4], -19.3% (active); in assay [5] it was 3.81% (active); in assay [6], -67.5% (active). The growth in assay [7] was 16.2%; in assay [8] it was -33.3% (active).

In the case of `ClC1=C2NC=NC2n2c(nnc2-c2ccc(Cl)cc2)N1` (stereo not drawn), the growth is 90.8% in assay [1]; 101% in assay [2]; 99.9% in assay [3]; 115% in assay [4]; 85.6% in assay [5]; 98.5% in assay [6]. Also, the growth was 102% in assay [7] and 99.6% in assay [8].

Regarding `C/C(Cc1ccc(Cl)cc1)=C(\c1ccc(OCCN2CCCCCC2)cc1)c1ccc(OC(=O)Cc2ccccc2)cc1`, the growth in assay [1] is 57.6%; in assay [2], 89.3%; in assay [3] it was 46.3%; in assay [4] it was 57.4%; in assay [5] it was 18.6%; in assay [6], 38.2%. Also, the results for the growth in assay [7] and in assay [8] were 22.3% and 50.2%, respectively.

`COc1cc(C2C(C(=O)c3cccs3)=C(O)C(=O)N2CCN2CCOCC2)cc(OC)c1OC` (stereo not drawn): the growth is 104% in assay [1]; 107% in assay [2]; 99.5% in assay [3]; 97.2% in assay [4]; 95.1% in assay [5]; 101% in assay [6]. Further, the growth in assay [7] was 101%; in assay [8], 98.3%.

As for `C=C1C(=O)O[C@H]2[C@H]1CC/C(Cn1cc(Cc3c[nH]c4ccccc34)nn1)=C\CC[C@@]1(C)O[C@@H]21`, the growth was 1.32% (active) in assay [1]; 44.2% in assay [2]; 13.6% in assay [3]; -58.7% (active) in assay [4]; -61.2% (active) in assay [5]; -89.5% (active) in assay [6]. The results for the growth in assay [7] and in assay [8] were 61.5% and 67.2%, respectively.

With `COc1ccc(C(=O)/C=C/c2c(Cl)c3c(c(OC)c2Cl)OCC(=O)N3)cc1`, the growth was 25.1% in assay [1]; -14.8% (active) in assay [2]; 7.18% (active) in assay [3]; 17.7% in assay [4]; 14.9% in assay [5]; 11.4% in assay [6]. The results for the growth in assay [7] and in assay [8] were 41.8% and 15.9%, respectively.

Take `CC(C)(C)n1cc(-c2ccnc(NCCNS(=O)(=O)c3ccccc3)c2)c(-c2cccc(O)c2)n1`: the growth is 24.3% in assay [1]; 26.4% in assay [2]; 68.3% in assay [3]; 16.2% in assay [4]; 36.5% in assay [5]; 47.2% in assay [6]. Also, the growth was 47.5% in assay [7] and 42.8% in assay [8].

As for `CCN(CC)Cc1cc(Nc2c3ccc(Cl)cc3nc3c(C)cccc23)ccc1O`, the growth in assay [1] is -70.5% (active); in assay [2], -54.3% (active); in assay [3], -89.6% (active); in assay [4], -14% (active); in assay [5], -61.6% (active); in assay [6], -73.2% (active). Besides, the growth in assay [7] was -95% (active); in assay [8] it was -45.4% (active).

On to `O=C1Nc2c(ccc(Cl)c2Cl)/C1=C/c1cc(Br)c(O)c(Br)c1`, for which the growth in assay [1] was 54.8%; in assay [2] it was 29.2%; in assay [3], -29.4% (active); in assay [4] it was 36.1%; in assay [5], 52.8%; in assay [6], 58.4%. The growth was 68.7% in assay [7] and 32.5% in assay [8].

Regarding `CCC(=O)OCc1cccc(OC)c1`, the growth in assay [1] was 95.3%; in assay [2], 103%; in assay [3], 97.7%; in assay [4], 108%; in assay [5], 105%; in assay [6], 95.1%. Further, the growth is 101% in assay [7] and 108% in assay [8].

`O=c1c2c3c(sc2n2c(CCl)nnc2n1Cc1ccccc1)CCCC3`: the growth is -69.9% (active) in assay [1]; -93.5% (active) in assay [2]; -64.5% (active) in assay [3]; -82.9% (active) in assay [4]; -79.9% (active) in assay [5]; -56.2% (active) in assay [6]. For the same compound, the growth in assay [7] was -69.3% (active); in assay [8], -69.6% (active).

For the compound `CC(C)(C)n1cc(-c2ccnc(NCCCNS(=O)(=O)c3cccc4ccccc34)c2)c(-c2cccc(O)c2)n1`, the growth is 7.41% (active) in assay [1]; 39.8% in assay [2]; 36.4% in assay [3]; 16.3% in assay [4]; 11.5% in assay [5]; 29.4% in assay [6]. Also, the growth in assay [7] is -49.4% (active); in assay [8], 14.3%.

Regarding `CC(=O)Oc1cc2cnc3c4cc(OC(C)=O)c(OC(C)=O)cc4ccc3c2cc1OC(C)=O`, the growth in assay [1] was 14.7%; in assay [2], 26.8%; in assay [3], 23.3%; in assay [4], 24.8%; in assay [5] it was 6.96% (active); in assay [6], 5.17% (active). The growth in assay [7] is 45.7%; in assay [8], 22.8%.

In the case of `CSc1ncnc2c1ncn2C1CCCO1` (stereo not drawn), the growth is 107% in assay [1]; 102% in assay [2]; 101% in assay [3]; 116% in assay [4]; 104% in assay [5]; 101% in assay [6]. The growth in assay [7] was 113%; in assay [8] it was 110%.
